Prx2 Sm inh = blocks S. mansoni peroxiredoxin 2 enzymatic activity | S. mansoni Prx2 activity coupled to TGR/GSH (TGR is thioredoxin glutathione reductase), NADPH fluorescence loss, qHTS | Potency, µM | 65,000 tested, 0.07% active
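Prx2 inhibition was measured as reduced NADPH consumption when electrons flowed from NADPH through TGR and glutathione to Prx2 and H2O2. Plates were read kinetically over 8 min; enzyme reagents were held at 4 deg C during dispensing.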
AmpC inh no det = AmpC beta-lactamase inhibition, detergent-free assay | Potency, µM (titrated, usually from 28.7 µM) | 71,000 tested, 1.8% active | P00811 | AmpC nitrocefin hydrolysis, absorbance 480 nm, no detergent | AID 585
Target sequence (P00811 whole entry, looked up): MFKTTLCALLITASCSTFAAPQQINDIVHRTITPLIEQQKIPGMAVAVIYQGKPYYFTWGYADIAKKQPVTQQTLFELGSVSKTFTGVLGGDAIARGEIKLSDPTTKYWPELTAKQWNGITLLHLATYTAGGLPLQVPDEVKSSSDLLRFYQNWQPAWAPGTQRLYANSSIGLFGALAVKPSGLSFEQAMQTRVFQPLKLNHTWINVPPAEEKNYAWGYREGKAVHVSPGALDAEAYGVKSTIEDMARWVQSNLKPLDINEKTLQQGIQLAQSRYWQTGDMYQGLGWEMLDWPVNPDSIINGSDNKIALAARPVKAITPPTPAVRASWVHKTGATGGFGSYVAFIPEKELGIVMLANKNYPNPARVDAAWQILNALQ
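Enzyme, pH 7.0 phosphate. Compound titrations were pre-incubated with AmpC for 15 min at room temperature before nitrocefin (stock 800 uM) addition; product formation was recorded at 480 nm every 20 s for 4 min.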
LT uptake inh = blocks cellular internalization of anthrax lethal toxin; 70,000 tested, 0.67% active; Cells, anthrax lethal toxin internalization, FRET ratio (460/530); Potency, µM (highest dose often 40 µM), hits mostly inhibitors; AID 912; also: nearly all actives have a fitted effect of over 50% in size
AmpC inh det = AmpC beta-lactamase inhibition, detergent assay | purified AmpC, nitrocefin hydrolysis with detergent | Potency, µM (titrated, usually from 28.7 µM) | AID 584 | 71,000 tested, 0.09% active; active = well fitted curve in the direction sought with a large enough effect; inconclusive = small, poorly fitted or top-dose-only effect
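E. coli AmpC (5.3 nM) in 20 mM phosphate pH 7.0 with 0.01% Triton X-100, preincubated 15 min RT with compound; nitrocefin (2 uL of 800 uM stock) hydrolysis followed by 480 nm absorbance every 20 s over 4 min.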
Each line names hits and unclear results; the compound was inactive in the other large screens; ! = not confirmed by another sample; [ ] = dose if it differs, or a comment. The list is not random: actives were taken first. Their share in the collection is about 2.4%. Unless noted, calls follow the shape of the full dose curve.

O=C1c2cc([N+](=O)[O-])ccc2-c2ccc3c4ccc5c6c(ccc(c7ccc1c2c73)c64)C(=O)c1cc([N+](=O)[O-])ccc1-5	AmpC inh no det 2.5µM
COc1ccccc1C[C@@H](Cc1nc2ccccc2[nH]1)c1nc2ccccc2[nH]1	LT uptake inh inconclusive
COc1ccccc1S(=O)(=O)Cc1ccc(C(=O)NCc2cccs2)o1	none (no result: LT uptake inh)
CCOC(=O)C1CCN(c2c(NCc3ccc(C(=O)O)cc3)c(=O)c2=O)CC1	none
Cc1ccsc1C=Nc1ccc(O)cc1	AmpC inh no det 10µM, LT uptake inh inconclusive
Cc1ccc(-n2c(=O)c3sccc3n(CC(=O)NCc3ccco3)c2=O)cc1	none
CC1(C)S[C@@H]2[C@H](NC(=O)C3(N)CCCCC3)C(=O)N2[C@H]1C(=O)O	AmpC inh no det 0.0063µM, AmpC inh det 0.013µM
Cc1cc(C)c(-c2cc([C@H](C)O/N=C3/[C@H]4OC4[C@@H](O)[C@H]4[C@H]3CCn3c(=O)n(-c5ccccc5)c(=O)n34)on2)c(C)c1 (some centres undefined)	none (no result: Prx2 Sm inh, AmpC inh no det, AmpC inh det)
CCOC(=O)N1CCN(c2nc(SC)nc3sc4c(c23)CC(C)(C)OC4)CC1	AmpC inh no det inconclusive, LT uptake inh inconclusive, AmpC inh det inconclusive
CCCCNC(=O)Cn1c(=O)n(C)c2ccccc21	AmpC inh no det 4µM[single pt active]
Cc1c(O)ccc(C(=O)COc2ccccc2F)c1O	LT uptake inh 10µM
CC(C)CNc1oc(-c2ccc(F)cc2)nc1C#N	AmpC inh no det 3.98µM[single pt active], LT uptake inh inconclusive
Brc1ccc(Oc2ccc(Br)cc2Br)c(Br)c1	AmpC inh no det 13µM, LT uptake inh inconclusive (no result: Prx2 Sm inh)
COc1ccc(OC)c(C2CC(=O)c3c([nH]c(C(=O)OC(C)C)c3C)C2)c1 (centres undefined)	AmpC inh no det 2.5µM[single pt active], LT uptake inh inconclusive
O=C1CCc2cc(S(=O)(=O)N3CCCC3C(=O)N3CCN(c4ccccc4)CC3)ccc2N1 (centres undefined)	AmpC inh no det 4µM[single pt active]
COc1ccc(-n2c(Cc3cc(=O)[nH]c(=O)[nH]3)nnc2SCC(=O)N2CCC(C)CC2)cc1	AmpC inh no det 4µM[single pt active]
COc1ccc(NC(=O)[C@H](CCS(C)(=O)=O)N2Cc3ccccc3C2=O)c(OC)c1	AmpC inh no det 4µM[single pt active]
CCN1CCN(CC(O)COc2ccc(C(C)=O)cc2)CC1 (centres undefined)	AmpC inh no det 3.98µM[single pt active]
Cc1ccc2oc(=O)c3cc(C(=O)NCc4ccco4)sc3c2c1	AmpC inh no det 4µM[single pt active], LT uptake inh inconclusive
c1ccc(CCNc2ccc3nncn3n2)cc1	AmpC inh no det 3.2µM[single pt active]
CCCCNc1nc(C)nc2c1nc(-c1ccccc1)n2C1CCN(Cc2ccccc2)C1 (centres undefined)	LT uptake inh 13µM (no result: Prx2 Sm inh)
CC(C)C(=O)CP(=O)(O)O	none
COC(=O)c1nc2n(n1)C(c1cccc(Cl)c1)C1=C(CC(C)(C)CC1=O)N2 (centres undefined)	AmpC inh no det 4µM[single pt active]
CCOC(=O)c1cc2ccc(OC(=O)c3ccco3)cc2oc1=O	LT uptake inh inconclusive
CCCn1c(OC)nc2c1c(=O)n(C)c(=O)n2C	AmpC inh no det 3.98µM[single pt active]
Cc1cccc(C)c1N	none (no result: Prx2 Sm inh)
COc1ccc(-n2c(Cc3cc(=O)[nH]c(=O)[nH]3)nnc2SCC(=O)NC2CCCC2)cc1	AmpC inh no det 4µM[single pt active]
Cc1ccccc1Cn1nc(C)c(NC(=O)c2noc3c2CCc2ccccc2-3)c1C	Prx2 Sm inh inconclusive, LT uptake inh inconclusive
Cc1ccc2oc(-c3cccc(NC(=O)C4CCCO4)c3)nc2c1 (centres undefined)	none
c1cc(CN2CCCCC2)cc(OCCCNc2nc3ccccc3s2)c1	LT uptake inh 25µM!
CCc1ccc(NC2=NCC(=O)N2Cc2ccc3c(c2)OCO3)cc1	LT uptake inh 10µM
O=C1c2ccccc2C(Nc2cccnc2)N1Cc1ccccc1Cl (centres undefined)	AmpC inh no det 4µM[single pt active]
CCOc1ccc(-n2c(Cc3cc(=O)[nH]c(=O)[nH]3)nnc2SCC(=O)NC2CCCC2)cc1	AmpC inh no det inconclusive
CC(=O)Oc1ccc2cc(-c3nc4ccccc4n3C)c(=O)oc2c1	Prx2 Sm inh 18, LT uptake inh inconclusive
CCN1CCCC1CNC(=O)c1cc2c(-c3ccc(Cl)cc3)nn(C)c2s1 (centres undefined)	AmpC inh no det 4µM[single pt active], LT uptake inh 4µM
O=C(Nc1cccc(-c2cn3cccnc3n2)c1)c1ccc(Br)o1	none
CCCCN(CC)CCNC(=O)c1cc2c(C)nc3ccccc3c2o1	LT uptake inh 13µM
CCOC(=O)/C(C(C)=O)=C1\OC(=O)c2ccccc21	AmpC inh no det 12.6µM, AmpC inh det 7.94µM

Screening results as filed in PubChem.
